Assay results as given in the supplement of paper PMC11624193, “Coupling cellular drug-target engagement to downstream pharmacology with CeTEAM” (Nature Communications, 2024).
Structures can show the parent of a compound that is named as a salt.

target: PARP1 L713F-nLuc biosensor (HCT116) (UniProt P09874); assay: PARP1 L713F-nLuc/akaLuc ratio relative to DMSO control (biosensor stabilization) (fold change); higher = more PARP1 biosensor stabilization (target engagement / stabilizer), active = hit call of the paper; settings: stock concentration (mM; final µM = stock mM x 1): 10; 24 h
Sequence (P09874 whole entry L713F, looked up): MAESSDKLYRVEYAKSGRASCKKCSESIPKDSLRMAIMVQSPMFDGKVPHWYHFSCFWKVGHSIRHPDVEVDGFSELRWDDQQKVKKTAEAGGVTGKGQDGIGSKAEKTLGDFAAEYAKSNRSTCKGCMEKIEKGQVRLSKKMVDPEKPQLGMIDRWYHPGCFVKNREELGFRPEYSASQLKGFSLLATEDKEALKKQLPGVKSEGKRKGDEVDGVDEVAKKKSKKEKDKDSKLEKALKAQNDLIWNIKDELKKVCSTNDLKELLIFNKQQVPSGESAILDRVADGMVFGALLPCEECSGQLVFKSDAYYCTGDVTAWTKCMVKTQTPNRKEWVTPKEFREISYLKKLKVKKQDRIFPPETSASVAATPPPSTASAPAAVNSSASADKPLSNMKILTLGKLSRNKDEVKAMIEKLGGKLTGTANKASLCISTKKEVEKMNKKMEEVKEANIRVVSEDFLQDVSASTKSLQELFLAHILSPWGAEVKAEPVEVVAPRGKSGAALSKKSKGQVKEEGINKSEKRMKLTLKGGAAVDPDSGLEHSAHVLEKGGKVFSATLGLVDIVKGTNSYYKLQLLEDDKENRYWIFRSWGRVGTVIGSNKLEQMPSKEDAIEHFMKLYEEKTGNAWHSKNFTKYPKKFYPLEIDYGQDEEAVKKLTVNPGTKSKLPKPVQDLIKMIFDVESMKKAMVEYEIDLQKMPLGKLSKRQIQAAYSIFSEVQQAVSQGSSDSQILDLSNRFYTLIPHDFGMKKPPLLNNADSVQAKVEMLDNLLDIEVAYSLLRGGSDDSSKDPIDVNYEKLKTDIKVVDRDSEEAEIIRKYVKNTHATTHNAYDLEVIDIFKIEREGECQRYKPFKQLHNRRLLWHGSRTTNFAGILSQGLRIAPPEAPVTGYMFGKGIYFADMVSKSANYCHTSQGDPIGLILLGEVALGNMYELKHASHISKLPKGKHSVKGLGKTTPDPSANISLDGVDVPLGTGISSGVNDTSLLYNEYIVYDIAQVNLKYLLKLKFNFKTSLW

Row | Structure (SMILES) | PARP1 L713F-nLuc/akaLuc ratio
1 | Cc1ncccc1-c1cnc(NCc2c(F)ccc3c2CCO3)n2cnnc12 | 1.39 (inactive)
2 | Nc1ncn([C@@H]2O[C@H](CO)[C@@H](O)[C@H]2O)c(=O)n1 [5-Azacytidine] | 2.35 (inactive)
3 | CNCc1ccc(-c2[nH]c3cc(F)cc4c3c2CCNC4=O)cc1 [Rucaparib (phosphate)] | 5.55 (active)
4 | COc1cc(C(=O)Nc2ccccc2-c2cn3c(CN4CCNCC4)csc3n2)cc(OC)c1OC | 0.569 (inactive)
5 | O=C1CCC(N2C(=O)c3ccccc3C2=O)C(=O)N1 (stereo unspecified) [Thalidomide] | 0.757 (inactive)
6 | CO[C@H]1C[C@@H]2CC[C@@H](C)[C@@](O)(O2)C(=O)C(=O)N2CCCC[C@H]2C(=O)O[C@H]([C@H](C)C[C@@H]2CC[C@@H](O)[C@H](OC)C2)CC(=O)[C@H](C)/C=C(\C)[C@@H](O)[C@@H](OC)C(=O)[C@H](C)C[C@H](C)/C=C/C=C/C=C/1C [Rapamycin (Sirolimus)] | 0.6 (inactive)
7 | CCNc1nc(Nc2cc(F)c(C(=O)N3CCOCC3)cc2OC)ncc1C(F)(F)F | 0.683 (inactive)
8 | CCN(CC)CCNC(=O)c1c(C)[nH]c(/C=C2\C(=O)Nc3ccc(-c4csc(-c5ccccc5)n4)cc32)c1C [Amcasertib (BBI503)] | 0.885 (inactive)
9 | Cn1ncc(Cl)c1-c1cc(C(=O)N[C@H](CN)Cc2cccc(F)c2)sc1Cl [Afuresertib (hydrochloride)] | 0.764 (inactive)
10 | CCS(=O)(=O)N1CC(CC#N)(n2cc(-c3ncnc4[nH]ccc34)cn2)C1 [Baricitinib (phosphate)] | 1.19 (inactive)
11 | C/C=C(\CC[C@@H](C)[C@H]1CC[C@H]2[C@@H]3CC=C4C[C@@H](O)CC[C@]4(C)[C@H]3CC[C@]12C)C(C)C [Fucosterol] | 1.04 (inactive)
12 | C/C(=N\NC(=O)c1cccc(S(=O)(=O)N2CCOCC2)c1)c1cc(Cl)ccc1O | 0.495 (inactive)
13 | COc1cc2c(NC3CCN(C(C)C)CC3)nc(C3CCCCC3)nc2cc1OCCCN1CCCC1 | 0.748 (inactive)
14 | N=C(NOCC(O)CN1CCCCC1)c1cccnc1 (stereo unspecified) | 0.933 (inactive)
15 | CCN(CCO)CCCOc1ccc2c(Nc3cc(CC(=O)Nc4cccc(F)c4)[nH]n3)ncnc2c1 [Barasertib-HQPA] | 0.878 (inactive)
16 | Oc1cc(O)c2cc(O)c(-c3cc(O)c(O)c(O)c3)[o+]c2c1 [Delphinidin (chloride)] | 1.09 (inactive)

Row | Structure (SMILES) | PARP1 L713F-nLuc/akaLuc ratio
17 | NC(=O)c1cccc2cn(-c3ccc([C@@H]4CCCNC4)cc3)nc12 [Niraparib (MK-4827)] | 6.42 (active)
18 | NC(=O)c1cccc2cn(-c3ccc([C@@H]4CCCNC4)cc3)nc12 [Niraparib (R-enantiomer)] | 8.24 (active)
19 | CS(=O)(=O)c1ccc(Oc2cc(F)cc(C#N)c2)c2c1[C@H](O)C(F)(F)C2 | 1.42 (inactive)
20 | CN(C)C(=N)NC(=N)N [Metformin] | 1.5 (inactive)
21 | COc1ccc(/C=C/C(=O)NO)c(-c2ccc(-c3ccccc3)cc2)c1 | 0.65 (inactive)
22 | NCCNS(=O)(=O)c1cccc2c(Cl)cccc12 [A-3 (hydrochloride)] | 0.846 (inactive)
23 | O=C(Nc1nc2cccc(-c3ccc(CN4CCS(=O)(=O)CC4)cc3)n2n1)C1CC1 [Filgotinib] | 0.941 (inactive)
24 | Cc1cc(C)c(CNC(=O)c2cc(Cl)c3c(c2C)O[C@@](C)([C@H]2CC[C@H](N(C)C)CC2)O3)c(=O)[nH]1 [Valemetostat (tosylate)] | 1.05 (inactive)
25 | CC1(C)CN(C(=O)c2ccc(-c3cccc4nc(NC(=O)C5CC5)nn34)cc2)C1 [Solcitinib] | 0.98 (inactive)
26 | Cc1cc(Nc2cc(N3CCN(C)CC3)nc(Nc3ccc([N+](=O)[O-])cc3)n2)n[nH]1 | 1.52 (inactive)
27 | O=C(Nc1ccccc1-c1cn2c(CN3CCNCC3)csc2n1)c1cnc2ccccc2n1 | 1 (inactive)
28 | C[C@@H]1COCCN1c1cc(C2([S@](C)(=N)=O)CC2)nc(-c2cc[nH]c3nccc2-3)n1 | 1.79 (inactive)
29 | COc1ccc2c(=O)c(-c3ccccc3)coc2c1 [7-Methoxyisoflavone] | 0.63 (inactive)
30 | S=C(NCc1ccc2c(c1)OCO2)N1CCN(c2ncnc3c2oc2ccccc23)CC1 [Amuvatinib (MP-470)] | 0.659 (inactive)
31 | COc1ccc(CN2CCC(c3ccc4nc(C(=O)N5CCN(Cc6ccc(C(F)(F)F)cc6)CC5)[nH]c4c3)CC2)cn1 | 0.348 (inactive)
